The list is not random: actives were taken first. Their share in the collection is about 19%.
CHX counter: counter-screen hit for Shiga toxin inhibitors, cycloheximide; cell reporter, cycloheximide protein synthesis inhibition counterscreen; max response, %; 300,000 tested, 12% active; in the data active = max response mostly above about 13%, no sharp cut-off; inactive = mostly below about 14%; note: read at 38.3 µM for the half of the compounds with a filed dose
Pf growth 96h: P. falciparum growth inhibition at 96 hours | P. falciparum luciferase reporter growth, 96 h | Potency, µM (top dose mostly 28.7 µM), most hits filed as inhibitors | 320,000 tested, 6.9% active
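Compounds incubated with erythrocytes infected by luciferase-expressing P. falciparum (2% hematocrit, 0.05% parasitemia final) for 96 hours, 37 C in 5% CO2. Growth inhibition scored as decreased luciferase luminescence.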
LASV entry inh: Lassa virus entry inhibition; Lassa virus pseudotype entry inhibition, cell reporter; 300,000 tested, 1.2% active; Potency, µM (highest dose often 37.9 µM), most hits filed as inhibitors; AID 540256; calls by dose curve; tested in HEK293 cells; note: nearly all actives have a fitted effect of over 50% in size
Marburg entry inh: Marburg virus entry inhibition; Marburg virus pseudotyped entry inhibition, cell reporter; 300,000 tested, 1.8% active; Potency, µM (titrated, usually from 37.8 µM), hits mostly inhibitors; calls by dose curve; tested in HEK293 cells
Pf growth 48h: inhibits P. falciparum growth in the first generation, 48 h | P. falciparum luciferase growth in erythrocytes, 48 h | Potency, µM (top dose mostly 28.7 µM), most hits filed as inhibitors | 310,000 tested, 5.9% active | AID 504832
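Luminescence readout; reporter = integrated firefly luciferase in P. falciparum. RBC culture at 2% hematocrit, 0.1% parasitemia final, 37 C/5% CO2; decreased signal taken as growth inhibition.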
Shiga inhibitor: Shiga toxin inhibition; Vero cells, Shiga toxin protein synthesis inhibition reporter; inhibition, % at 38.7 µM; 290,000 tested, 9.2% active; AID 2315; in the data active = inhibition mostly above about 28%, no sharp cut-off; inactive = mostly below about 43%
Numbers stand for hits. Unless noted, calls come from the whole dose curve; as a rule, active = well fitted inhibition curve with a large enough effect; inconclusive = small, poorly fitted or top-dose-only effect, or another doubt; inactive = no such curve, though single readings can be large or run the other way.

CCc1ccc(/C=N/NC(=O)c2cc(C)on2)s1 was read as CHX counter 35.3, Pf growth 96h inactive, LASV entry inh inconclusive, Marburg entry inh inactive, Pf growth 48h inactive and Shiga inhibitor active.
`CCOC(=O)C1(CCc2ccccc2)CCN(Cc2nccn2CC)CC1` gave CHX counter inactive, Pf growth 96h inactive, LASV entry inh inactive, Marburg entry inh inconclusive, Pf growth 48h inconclusive and Shiga inhibitor inactive.
CN1CC=C2C(C#N)=C(N)C(C#N)(C#N)C(c3ccsc3)C2C1 (stereo unspecified) was read as CHX counter inactive, Pf growth 96h inconclusive, LASV entry inh inactive, Marburg entry inh inconclusive, Pf growth 48h inactive and Shiga inhibitor inactive.
CC(/C=N\NC(=O)c1cc(C)oc1C)=C\c1ccccc1 was read as CHX counter 22, Pf growth 96h inactive, LASV entry inh inactive, Marburg entry inh inactive, Pf growth 48h inactive and Shiga inhibitor inactive.
For Cn1c(=S)[nH]c2ccccc21 the results were CHX counter inactive, Pf growth 96h inconclusive, LASV entry inh inactive, Marburg entry inh inactive and Shiga inhibitor inactive.
Screening CS(=O)(=O)c1ccc(Cl)c(NC(=O)COC(=O)c2cccc(S(=O)(=O)N3CCCCC3)c2)c1 returned CHX counter inactive, Pf growth 96h inactive, LASV entry inh inactive, Marburg entry inh inactive, Pf growth 48h inactive and Shiga inhibitor inactive.
CCOC(=O)C1=C(C)N=C2SC(C(=O)OC)=CC(=O)N2C1c1cc(OC)c(OC)c(OC)c1 (stereo unspecified) was read as CHX counter inactive, Pf growth 96h inactive, LASV entry inh inactive, Marburg entry inh inactive, Pf growth 48h 4.7µM and Shiga inhibitor inactive.
Screening COc1ccc(N2CCN(C(=O)CCNS(=O)(=O)c3cccs3)CC2)cc1 returned CHX counter inactive, LASV entry inh inactive, Marburg entry inh inactive, Pf growth 48h inactive and Shiga inhibitor inactive.
`Cc1ccc2c(CN3CCCCC3)cc(=O)oc2c1C` gave CHX counter 36, Pf growth 96h inconclusive, Pf growth 48h inconclusive and Shiga inhibitor inactive.
For CC1CC=CC2C1C(=O)N(Cc1ccccc1)C2c1ccc2ccccc2c1 (stereo unspecified) the results were CHX counter inactive and Shiga inhibitor inactive.
Screening CCOc1ccc(C(=O)c2cccs2)cc1 returned CHX counter 27, LASV entry inh inactive, Marburg entry inh inactive, Pf growth 48h inactive and Shiga inhibitor inactive.
Screening CCCCCCCCCCCCCC(=O)NO returned LASV entry inh inactive and Marburg entry inh inactive.
For CCOc1ccc(OCCOc2ncnc3ccccc23)cc1 the results were CHX counter 41.4, Pf growth 96h inactive, LASV entry inh inactive, Marburg entry inh inactive, Pf growth 48h inactive and Shiga inhibitor inactive.
`CCOC(=O)c1ccc(N2C(=O)[C@@H](c3ccccc3)[C@H]2c2ccccc2)cc1` gave Pf growth 96h inconclusive and Pf growth 48h 10µM.
For CC1(C)CNC(=O)c2sc(N3CCCCC3)nc2C1 the results were CHX counter 23, Pf growth 96h inactive, LASV entry inh inactive, Marburg entry inh inactive, Pf growth 48h inactive and Shiga inhibitor inactive.
N#Cc1c(Oc2cccc(OS(=O)(=O)CCCC(F)(F)F)c2)cccc1C(F)(F)F was read as CHX counter inactive and Shiga inhibitor inactive.
For COc1ccc(NC(=O)c2c3c(nc4ccccc24)CCC3)cc1 the results were CHX counter inactive, Pf growth 96h inconclusive, LASV entry inh inactive, Marburg entry inh inconclusive, Pf growth 48h inconclusive and Shiga inhibitor inactive.
CCCCCC(=O)Nc1ccc(S(=O)(=O)Nc2nccnc2OC)cc1 was read as CHX counter inactive, Pf growth 96h 2.3µM, LASV entry inh inactive, Marburg entry inh inactive, Pf growth 48h inactive and Shiga inhibitor inactive.
Screening COc1ccccc1C(=O)Nc1nnn(C)n1 returned CHX counter inactive, Pf growth 96h inactive, LASV entry inh inactive, Marburg entry inh inactive, Pf growth 48h inactive and Shiga inhibitor inactive.
CCCCOc1ccc(C2(C)CC(=O)NC2=O)cc1 (stereo unspecified) was read as CHX counter 21.5, LASV entry inh inactive, Marburg entry inh inactive, Pf growth 48h inactive and Shiga inhibitor inactive.
O=C(Nc1cc(S(=O)(=O)Nc2ccc(Cl)cc2)ccc1N1CCCCC1)c1ccc(F)cc1Cl was read as CHX counter inactive, Pf growth 96h 6.57µM, LASV entry inh inconclusive, Marburg entry inh inconclusive, Pf growth 48h inconclusive and Shiga inhibitor inactive.
CN1CCN(C(=O)/C(C#N)=C/c2ccc(F)cc2)CC1 was read as CHX counter inactive, Pf growth 96h inactive, Marburg entry inh inactive, Pf growth 48h inactive and Shiga inhibitor inactive.
`COc1ccc(/C=C/c2ccncc2)cc1` gave CHX counter 40, Pf growth 96h inactive, LASV entry inh inactive, Marburg entry inh inactive, Pf growth 48h inactive and Shiga inhibitor 94.
`Cc1cccn2c(=O)c3cc(C(=O)NC4CCCC4)c(=N)n(CCc4ccccc4)c3nc12` gave CHX counter inactive, Pf growth 96h 4.15µM, LASV entry inh inactive, Marburg entry inh inconclusive, Pf growth 48h 0.465µM and Shiga inhibitor inactive.
Screening CCN(CC)S(=O)(=O)c1ccc(OC)c(NC(=O)COc2ccc3c(C)cc(=O)oc3c2)c1 returned CHX counter inactive, Pf growth 96h 2.62µM, LASV entry inh inactive, Marburg entry inh inactive, Pf growth 48h inconclusive and Shiga inhibitor inactive.
Screening COc1ccc(Br)cc1C(=O)Nc1cccc(-c2nnc(-c3ccco3)o2)c1 returned LASV entry inh inactive and Marburg entry inh 20.6µM.
Screening CCn1nc(C)c(/C=N/NC(=O)Cn2nc(C)cc2C)c1C returned CHX counter inactive, Pf growth 96h inactive, LASV entry inh inactive, Marburg entry inh inactive, Pf growth 48h inactive and Shiga inhibitor inactive.
Screening Cc1ccc(-c2c(C)n3c4c(=O)n(C)c(=O)n(C)c4nc3n2CCCO)cc1 returned LASV entry inh 8.9µM and Marburg entry inh inconclusive.
For CN(CCOc1ccccc1)CC(=O)Nc1ccc(S(=O)(=O)N2CCCC2)cc1 the results were CHX counter inactive, Pf growth 96h inconclusive, Pf growth 48h inactive and Shiga inhibitor inactive.
CC(OC(=O)c1cc(Br)ccc1O)C(=O)NCc1ccc2c(c1)OCO2 (stereo unspecified) was read as Pf growth 96h inactive, LASV entry inh inconclusive, Marburg entry inh inactive and Pf growth 48h inactive.
Screening CSc1nc(-c2ccccc2)nn1S(=O)(=O)c1ccccc1 returned CHX counter 18, Pf growth 96h inactive, LASV entry inh inactive, Marburg entry inh inactive, Pf growth 48h inactive and Shiga inhibitor inactive.
Cc1cc2cc(C#N)c(SCC(=O)Nc3nonc3C)nc2cc1C was read as CHX counter inactive, Pf growth 96h inactive, LASV entry inh inactive, Marburg entry inh inactive, Pf growth 48h inactive and Shiga inhibitor inactive.

High-throughput results: PubChem, National Center for Advancing Translational Sciences (NCATS)
